# Shiga toxin inh: A qHTS for Small Molecule Inhibitors of Shiga Toxin | Vero cells, Shiga toxin protein synthesis inhibition reporter | inhibition, % at 38.7 µM | hit rate 9.2% among 290,000; in the data active = inhibition mostly above about 28%, no sharp cut-off; inactive = mostly below about 43%; also: 0% is about no effect
# MARV entry inh: qHTS for inhibitors of binding or entry into cells for Marburg Virus; hit rate 1.8% among 300,000; Marburg virus pseudotyped entry inhibition, cell reporter; Potency, µM (highest dose often 37.8 µM), for inactives: at the highest dose activity change, negative = inhibition, hits mostly inhibitors; calls by dose curve; tested in HEK293 cells; also: potency is read from the fitted curve at half-maximal effect; % is scaled to controls: 0 for no effect and ±100 for the full control effect
# VACV mCherry inh: qHTS for Stage-Specific Inhibitors of Vaccinia Orthopoxvirus: mCherry Reporter Primary qHTS; hit rate 0.63% among 310,000; Vaccinia virus mCherry reporter infection, fluorescence; AID 720579, 2013; Potency, µM (titrated, usually from 36.5 µM), without a hit: at the highest dose activity change, negative = inhibition, actives largely listed as inhibitors; calls by dose curve; tested in A549 cells; also: potency is read from the fitted curve at half-maximal effect; % is scaled to controls: 0 for no effect and ±100 for the full control effect; nearly all actives have a fitted effect of over 35% in size
# VACV Venus inh: qHTS for Stage-Specific Inhibitors of Vaccinia Orthopoxvirus: Venus Reporter Primary qHTS. Vaccinia virus Venus reporter expression, fluorescence. AID 720580, 2013. Potency, µM (doses to about 36.5 µM), without a hit: at the top dose activity change, negative = inhibition, usual class: inhibitors. hit rate 0.46% among 330,000; calls by dose curve; tested in A549 cells; also: potency is read from the fitted curve at half-maximal effect; % is scaled to controls: 0 for no effect and ±100 for the full control effect; nearly all actives have a fitted effect of over 30% in size
# LASV entry inh: qHTS for Inhibitors of binding or entry into cells for Lassa Virus | Lassa virus pseudotype entry inhibition, cell reporter | Potency, µM (titrated, usually from 37.9 µM), inactives show at the top dose activity change, negative = inhibition, actives largely listed as inhibitors | hit rate 1.2% among 300,000 | AID 540256, 2011; calls by dose curve; tested in HEK293 cells; also: potency is read from the fitted curve at half-maximal effect; % is scaled to controls: 0 for no effect and ±100 for the full control effect; nearly all actives have a fitted effect of over 50% in size
# Cycloheximide cs: Cycloheximide Counterscreen for Small Molecule Inhibitors of Shiga Toxin. cell reporter, cycloheximide protein synthesis inhibition counterscreen. hit rate 12% among 300,000. max response, %; in the data active = max response mostly above about 13%, no sharp cut-off; inactive = mostly below about 14%; also: read at 38.3 µM for the half of the compounds with a filed dose; 0% is about no effect
# Starred values were filed as active, the others as inactive; i = inactive; ? = inconclusive; . = not tested or not shown; [ ] = remark or other dose. The entries come from a sample that favours hits as a whole.
SMILES,Shiga toxin inh,MARV entry inh,VACV mCherry inh,VACV Venus inh,LASV entry inh,Cycloheximide cs
O=C(CCS(=O)(=O)c1ccccc1Cl)NCCC1=CCCCC1,61*,-5%,-10%,-1%,7%,35*
COC(=O)C1CN(C(=O)C(C)Oc2ccc(F)cc2)c2ccccc2O1 (stereo not drawn),6,-4%[46.1 µM],-19%,-14%,7%[46.1 µM],-3
CCCCOc1ccc(-c2csc(N)n2)cc1[N+](=O)[O-],127*,?,?,-23%,?,86*
CCCC(=O)Nc1ccc(NC(=O)c2ccccn2)cn1,48,-19%,-8%,-3%,?,23*
CCc1cccc(CC)c1NC(=O)Cn1c(-c2ccccc2Cl)nc2ccccc21,37*,25%,-6%,0%,?,22*
CCCCn1c(-c2ccc(C(C)(C)C)cc2)nc2cc3[nH]c(=O)c(C(C)C)nc3cc21,-5,.,10µM*,?,.,-2
O=C(COC(=O)c1cccnc1Cl)NCc1ccc2c(c1)OCO2,-12,-1%,-10%,-3%,1%,-2
O=C(CCCN1CCC(O)(c2ccc(Cl)cc2)CC1)c1ccc(F)cc1,7,10µM*,-2%,-18%,?,-2
O=C(Oc1ccc(-c2cnc3ccccc3n2)cc1)c1cc([N+](=O)[O-])ccc1Cl,83*,3%,.,4%,6%,48*
O=C(NC(=S)NCC1CCCO1)c1ccccc1 (stereo not drawn),34*,?,0%,-9%,4%,31*
CSc1ccccc1NC(=O)C1CC(c2c(F)cccc2Cl)=NO1 (stereo not drawn),42*,.,.,.,.,30*
CC(=O)Oc1ccc2c(c1)O/C(=C\c1ccncc1)C2=O,7,.,.,.,.,2
CCc1nnc(NC(=O)CSc2ncc(-c3ccccc3)n2C)s1,102*,?,.,.,-2%,54*
COC(=O)CC=C[C@@H](C)[C@H](OC)c1cc(OC)ccc1Br,.,3%[14.2 µM],.,.,.,.
O=C1CC(=Nc2ccccc2)NN1c1ccccc1,-2,-33%,.,.,13%,14*
COc1ccc(/C=N/N=C2/CC(C)(C)Cc3n[nH]c(=O)cc32)cc1,36*,-1%[46.1 µM],-3%,-12%,-2%[46.1 µM],19
Cc1nc(-c2ccc(S(=O)(=O)N3CCCCCC3)cc2)cs1,100*,12%,.,?,8%,21*
N#Cc1ccsc1NC(=O)CSc1nnc(-c2ccccc2)o1,87*,-6%[46.1 µM],-17%,-8%,11%,31*
Cc1ccc2c(COC(=O)c3ccccc3Cl)cc(=O)oc2c1,59*,?,i,-13%,-4%[46.1 µM],42*
Cc1ccc(-c2noc(-c3ccc(N4CCC(C)CC4)c([N+](=O)[O-])c3)n2)cc1,.,-2%[46.1 µM],-9%,0%,-5%[46.1 µM],.
CC1CCN(CC(=O)c2ccccc2Cl)CC1,31*,27%,-8%,-11%,16%,14
CCOc1cccc(/C=N/NC(=S)Nc2cc(S(=O)(=O)N3CCOCC3)ccc2N2CCOCC2)c1O,20,?,7.1µM*,?,?,16
CC1CCCCN1C(=O)c1cc(-c2ccc(Cl)c(Cl)c2)on1 (stereo not drawn),76,-28%,-15%,-5%,-3%,29*
O=C(c1ccco1)N1CCN=C1SCc1c(F)cccc1Cl,26,-3%[46.1 µM],-15%,-16%,-21%,2
CCOc1ccc(Nc2cc(C)c3ccccc3n2)cc1,94*,.,.,.,.,49*
SMILES,Shiga toxin inh,MARV entry inh,VACV mCherry inh,VACV Venus inh,LASV entry inh,Cycloheximide cs
CC(=O)Nc1ccc(SC[C@H](CC(C)C)N2CCN(CC(C)C)CCC2=O)cc1,-4,.,i,-18%,.,-6
O=C(N/N=C/c1ccc(OCc2ccccc2)cc1)c1ccco1,55*,?,-4%,-7%,-4%[46.1 µM],36*
O=C(CSc1nnc(-c2ccc(S(=O)(=O)N3CCCC3)cc2)o1)NCC1CCCO1 (stereo not drawn),-20,?,4µM*,4.5µM*,4%,-3
Cc1ccc(C2/C(=C(\O)c3c(C)nc4ccccn34)C(=O)C(=O)N2CCN(C)C)o1 (stereo not drawn),10,?,-10%,-22%,?,-2
O=C(CN1CCCC1)Nc1ccc(Br)cc1[N+](=O)[O-],.,.,.,.,.,27*
COc1cccc(C(=O)Nc2cccc(NC(=O)c3ccc(Cl)cc3Cl)c2)c1,.,.,-15%,-10%,?,.
COc1ccc(C2C(C(=O)c3cccs3)=C(O)C(=O)N2c2nnc(C)s2)cc1OC (stereo not drawn),51,5%,i,3%,-13%,15
Cc1cc(C(=O)OCC(=O)Nc2cc(S(=O)(=O)N(C)C)ccc2C)c2ccccc2n1,-15,-17%,0%,1%,6%,-2
Cc1cc(C)cc(NC(=S)Nc2cccc3ccccc23)c1,-15,.,.,.,.,-2
COc1ccccc1OCC(=O)NCC1(N(C)C)CCCCC1,.,-4%[46.1 µM],-12%,-7%,7%[46.1 µM],.
CCC(=O)N1CCc2cc(Br)cc(S(=O)(=O)NCc3ccco3)c21,106*,?,-21%,-11%,0%,35*
CCCCN1C(=O)C(O)(c2c[nH]c3ccccc23)c2cc(Br)ccc21 (stereo not drawn),.,?,-19%,-18%,-16%[46.1 µM],.
CC(=O)N(c1ccccc1)C1CCCC1,0,3%,-16%,-7%,13%,-2
O=C(Nc1nnc(C2=COCCO2)o1)c1cccc(F)c1,28,28%[46.1 µM],-25%,-4%,1%[46.1 µM],11*
CC1=CC(C)(C)Nc2ccc(OC(=O)C(C)N3C(=O)c4ccccc4C3=O)cc21 (stereo not drawn),-36,?,.,.,?,1
Cc1cnc(C)c(-c2cc(F)cc3c2OC(CNC(=O)CN2CCCC2)C3)n1 (stereo not drawn),.,.,-1%,-14%,.,.
CCOC(=O)c1ccc(S(=O)(=O)N2CCN(c3nc(-c4cccs4)nc4ccccc34)CC2)cc1,.,.,-10%,-11%,.,.
CCSc1ccccc1C(=O)Nc1ccc(-c2nc3ccccc3s2)c(O)c1,.,.,-1%[7.34 µM],-8%[7.34 µM],?,.
CCOc1ccc(-n2c(SCC(=O)Nc3cc(C)ccc3C)nc3c([nH]c4ccccc43)c2=O)cc1,.,.,-11%,-9%,26%[46.1 µM],.
Cc1ccc(CC(=O)N/N=C/c2ccc3c(c2)OCO3)cc1,43*,?,2%,1%,-14%,26*
Cc1cc(F)ccc1NC(=O)C1CCCN(S(=O)(=O)c2ccc3c(c2)CCCC(=O)N3)C1 (stereo not drawn),.,.,2%,6%,5%[46.1 µM],.
CCOC(=O)c1cccc(N/C=C/C(=O)c2ccc(OC)c(OC)c2)c1,98*,?,-4%,-20%,2%,27*
CCOc1ccc(NC(=O)c2nn(C)c3c2CS(=O)(=O)c2ccccc2-3)cc1,.,.,-8%,-14%,-13%[46.1 µM],.
Cc1ccccc1Cn1nnc(-c2ccc3c(c2)OCO3)n1,54*,-9%,.,-10%,-20%,49*
C[C@@H](c1ccccc1)N1C(=O)[C@@H]2[C@H]3[C@H](O)[C@H](O)CC(=NNC(=O)OCc4ccccc4)[C@@H]3CC[C@H]2C1=O,.,-18%[14.2 µM],.,.,.,.
Oc1ccccc1-c1nc(NCc2ccco2)c2ccccc2n1,36*,-59%,.,.,2%,25*
